DT40 TDP1 CPT: growth inhibition of DT40 Tdp1-/-;hTDP1 cells with camptothecin (screen for TDP1 inhibitors); chicken DT40 Tdp1-/-;hTDP1 cells + 20 nM CPT, ATP luminescence, 48 h; Potency, µM (doses to about 46.2 µM), most hits filed as inhibitors; hit rate 12% among 420,000; AID 686979; note: nearly all actives have a fitted effect of over 55% in size
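Chicken DT40 Tdp1-/- cells complemented with human TDP1, 400 cells/well, exposed to compounds plus 20 nM camptothecin for at least 48 h at 37 C; viability read as ATP content by CellTiter-Glo luminescence.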
HepG2 tox: counter-screen for TGF-b inhibitors: cytotoxicity in HepG2 cells; hit rate 0.76% among 410,000; HepG2 CAGA-GFP viability, ATP luminescence, 18 h; AID 588856; Potency, µM (highest dose often 46.1 µM), actives largely listed as cytotoxic
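HepG2 CAGA-GFP cells (1000/well, DMEM with 1% FBS) received compound, then TGF-beta at 500 pg/mL final, and were incubated 18 hours at 37 degrees C. Viability was read by CellTiter-Glo luminescence. Media-only wells were set as complete cell-killing and DMSO as no toxicity.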
TGFb inhibitor: TGF-b pathway inhibition. HepG2 CAGA-GFP TGF-b/SMAD3 reporter, GFP fluorescence, 18 h; TGF-beta stimulated, 500 pg/mL final. Potency, µM (series often up to 46.1 µM), usual class: inhibitors. hit rate 1.2% among 410,000. AID 588855; note: nearly all actives have a fitted effect of over 65% in size
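First, reporter cells (HEPG2 CAGA-GFP) rested 2 h at 37 degrees C. Next, compounds were pinned in and TGF-beta added to 500 pg/mL final. After 18 h, GFP was imaged per cell and summed per well.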
ASM inhibitor: human S-ASM enzyme inhibition; P17405; placental ASM, HMU-PC fluorogenic substrate, 60 min; Potency, µM (series often up to 57.5 µM), usual class: inhibitors; hit rate 0.006% among 340,000; AID 504937
Target sequence (P17405 47-631 limits assumed): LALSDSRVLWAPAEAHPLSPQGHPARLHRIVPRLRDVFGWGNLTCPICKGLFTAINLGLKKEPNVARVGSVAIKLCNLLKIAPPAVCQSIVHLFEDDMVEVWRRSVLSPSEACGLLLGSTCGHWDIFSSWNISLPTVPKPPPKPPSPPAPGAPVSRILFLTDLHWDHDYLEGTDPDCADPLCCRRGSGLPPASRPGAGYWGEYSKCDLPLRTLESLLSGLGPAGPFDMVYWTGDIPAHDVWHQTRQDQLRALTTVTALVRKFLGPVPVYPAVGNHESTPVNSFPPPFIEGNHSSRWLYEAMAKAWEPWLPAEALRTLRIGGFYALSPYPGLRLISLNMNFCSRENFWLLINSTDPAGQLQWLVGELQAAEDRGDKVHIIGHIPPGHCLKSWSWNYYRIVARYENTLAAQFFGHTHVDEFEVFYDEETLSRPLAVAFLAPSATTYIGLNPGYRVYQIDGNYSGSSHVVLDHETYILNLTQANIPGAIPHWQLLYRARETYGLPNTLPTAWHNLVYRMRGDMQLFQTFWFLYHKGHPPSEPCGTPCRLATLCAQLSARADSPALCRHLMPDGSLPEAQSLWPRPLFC
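Fluorescence read-out (Ex 386 nm, Em 447 nm) after stopping the reaction at pH 10. Enzyme: ASM from human placenta; substrate HMU-PC0, 9 uM final; 60 min, 37 °C. Compound preincubation 10 min, ambient temperature.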
DT40 TDP1 no CPT: qHTS for Inhibitors of human tyrosyl-DNA phosphodiesterase 1 (TDP1): qHTS in cells in absence of CPT; DT40 Tdp1-/- hTDP1 cells, no CPT, ATP luminescence, 48 h; Potency, µM (titrated, usually from 46.2 µM), most hits filed as inhibitors; hit rate 15% among 420,000; note: nearly all actives have a fitted effect of over 55% in size
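No-CPT arm: Tdp1-/-;hTDP1 DT40 cells (400/well) plus compounds, incubated ≥48 hr at 37 °C. Readout CellTiter-Glo luminescence.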
IL-1B inflam inh: inhibitors of inflammasome signaling (IL-1 beta secretion). THP-1 LPS/ATP IL-1B secretion, AlphaLISA, 16 h; hits give low values. activity change, % at 57.5 µM. hit rate 4.7% among 360,000. AID 743279; in the data active = activity change below about -50%; inconclusive = mostly about -30% to -49%
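Secreted IL-1B measured by AlphaLISA bead assay after 16 h compound exposure of THP-1 cells; compounds (final up to 57.5 uM) added 1 h before LPS (250 ng/mL) and ATP (1.25 mM) stimulation; lower signal means less secretion.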
Each line names hits and unclear results; the compound was inactive in the other large screens. Compounds with a hit are over-represented: about 19% of the library has one in this group of screens. Unless noted, calls come from the whole dose curve; as a rule, active = well fitted curve in the direction sought with a large enough effect; inconclusive = small, poorly fitted or top-dose-only effect, or another doubt; inactive = no such curve, though single readings can be large; an effect the other way counts as inactive or inconclusive.

CCn1c(NC(=O)C2CCCCC2)nc2ccccc21	DT40 TDP1 CPT 18.4µM, DT40 TDP1 no CPT 13µM
CCN(CC)CCCNC(=O)Cn1ncc2c3ccccc3n(Cc3ccccc3)c2c1=O	none (no result: ASM inhibitor, IL-1B inflam inh)
O=C(/C=C\c1ccc2c(c1)OCO2)CC1(O)C(=O)Nc2ccccc21 (stereo not drawn)	DT40 TDP1 CPT inconclusive, TGFb inhibitor inconclusive, DT40 TDP1 no CPT inconclusive, IL-1B inflam inh -101
Cc1cccc(NC(=O)C2CCCN(c3nnc(-n4c(C)ccc4C)s3)C2)c1C (stereo not drawn)	DT40 TDP1 CPT 15µM, DT40 TDP1 no CPT 15µM (no result: TGFb inhibitor, ASM inhibitor, IL-1B inflam inh)
Nc1ccc(/C=C/c2nccc3ccccc23)cc1	DT40 TDP1 CPT inconclusive, DT40 TDP1 no CPT inconclusive (no result: ASM inhibitor, IL-1B inflam inh)
Cc1occc1C(=O)N/N=C/c1c(O)ccc2ccccc12	DT40 TDP1 CPT 0.65µM, TGFb inhibitor inconclusive, DT40 TDP1 no CPT 1µM
CCOc1ccc(/C=C2\SC(=S)N(CCCC(=O)NCCCN3CCOCC3)C2=O)cc1	DT40 TDP1 CPT 18.4µM, TGFb inhibitor inconclusive, DT40 TDP1 no CPT inconclusive, IL-1B inflam inh -89.4
CCOC(=O)c1cc(-c2ccccc2)sc1NC(=O)C(C)C	DT40 TDP1 no CPT inconclusive
O=C(OCC(=O)c1c[nH]c2ccccc12)c1ccc(OC(F)F)cc1	none (no result: ASM inhibitor)
COc1cccc(NC(=O)C2CCN(c3nnc(-n4c(C)ccc4C)s3)CC2)c1	DT40 TDP1 CPT inconclusive, DT40 TDP1 no CPT inconclusive (no result: TGFb inhibitor, ASM inhibitor, IL-1B inflam inh)
O=S(=O)(c1ccc(Br)cc1)c1nc(-c2ccccc2)oc1NCCN1CCOCC1	DT40 TDP1 CPT inconclusive, DT40 TDP1 no CPT inconclusive, IL-1B inflam inh -61.2 (no result: ASM inhibitor)
CC(NC(=O)CCNC(=O)c1ccc(Br)cc1)c1ccc(S(N)(=O)=O)cc1 (stereo not drawn)	none
Cc1ccc(-n2nc(CC#N)c(C#N)c2N)cc1	none
CCCCC(=O)Nc1ccc(NC(=O)c2ccccc2[N+](=O)[O-])cc1OC	none
Cc1sc(NC(=O)Cc2ccc3c(c2)OCO3)nc1-c1ccc2c(c1)CCN2C(=O)c1cccc(F)c1	DT40 TDP1 CPT 11.6µM, DT40 TDP1 no CPT 9.2µM
O=C(Nc1ccc(S(=O)(=O)N2CCCCC2)cc1)c1ccccc1F	DT40 TDP1 no CPT inconclusive, IL-1B inflam inh inconclusive
CN(CC(=O)Nc1ccc(N2CCOCC2)cc1)C(=O)c1ccc(O)c(Cl)c1	none
COc1cccc(OCC(O)CN2CCC(Cc3ccccc3)CC2)c1 (stereo not drawn)	DT40 TDP1 CPT inconclusive, DT40 TDP1 no CPT 18.4µM, IL-1B inflam inh inconclusive
COc1ccc(Br)cc1S(=O)(=O)N1CCCC1	DT40 TDP1 CPT 9.2µM, DT40 TDP1 no CPT 8.2µM
CCc1cc(C(c2ccc(F)cc2)N2CCOCC2)c(NC(=O)c2ccccc2)s1 (stereo not drawn)	DT40 TDP1 CPT inconclusive, TGFb inhibitor inconclusive, DT40 TDP1 no CPT inconclusive, IL-1B inflam inh inconclusive
COC(=O)CNc1nc(-c2ccncc2)nc2ccccc12	DT40 TDP1 no CPT inconclusive
COc1ccc(-c2cnc3c(NC=O)cc(-c4ccccc4OC)cn23)cc1OC	DT40 TDP1 CPT 0.029µM, TGFb inhibitor inconclusive, DT40 TDP1 no CPT 0.0073µM (no result: ASM inhibitor)
Cc1ccc(-c2cc3c(n2-c2ccc(F)cc2)CC(C)(C)CC3=O)cc1	DT40 TDP1 CPT 16µM, DT40 TDP1 no CPT 18µM (no result: ASM inhibitor, IL-1B inflam inh)
CCCN(CCC)C(=O)c1ccc2c(c1)N(CC)C(=O)c1ccccc1S2(=O)=O	DT40 TDP1 CPT inconclusive, DT40 TDP1 no CPT inconclusive
COc1ccccc1OCCNC(=O)c1c(-c2ccccc2Cl)noc1C	DT40 TDP1 CPT inconclusive, DT40 TDP1 no CPT inconclusive

From PubChem BioAssay
